The panel holds about 83,000 compounds, 20% with a hit somewhere; the sample as a whole holds those more often.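 Method: cells in 96-well plates; compound added at one concentration; 48 h incubation; percent growth measured; values under 10 scored active.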 Active and inactive are the calls of the source.

In the first experiment the test system is TK-10 renal. Kind of experiment: NCI-60 one-dose screen, 48 h (100 = growth as untreated, 0 = no growth, -100 = all killed). The note with it: 10 µM unless noted.
For the molecule `COc1ccc(CN2c3ccccc3Sc3ccccc32)cc1O`, the growth was 58.3% (inactive).
Still for that read-out and setting: as for `CCOc1ccc(-n2nc(C(=O)Nc3cc(OC)c(OC)c(OC)c3)nc2-c2cc(OC)c(OC)c(OC)c2)cc1`, the figure is 104% (inactive); as for `CC/C=C\C[C@H]1C/C=C2/C(=O)C=C[C@H]2C/C=C\CCCC(=O)O1`, 29.6% (inactive).

The next experiment has as its system ACHN renal. The experiment is described as above. The note with it: 10 µM unless noted.
For the molecule `COc1cc2c(cc1O)CC[C@@H]1[C@@H]2CC[C@]2(C)[C@@H](NCCN(C)C)CC[C@@H]12`, the growth was -92.8% (active).
For the molecule `COc1cccc2c1C(=O)c1c(O)c3c(c(O)c1C2=O)C[C@](O)(C(=O)CO)C[C@H]3O[C@@H]1C[C@@H](NC(=O)CCCN(C)C2(c3ccc(F)cc3)CC3CCC2C3)[C@H](O)[C@@H](C)O1` (stereo partly drawn), the growth was -86% (active).
As to `O=c1cc(CSc2nnc(SCc3cc(=O)oc4c3ccc3ccccc34)o2)c2ccc3ccccc3c2o1`, the growth was 102% (inactive).
Same read-out and setting: then `COc1cc2c(cc1O)CC[C@@H]1[C@@H]2CC[C@]2(C)[C@@H](OCCN(C)C)CC[C@@H]12`, with 57.9% (inactive).
For `COc1ccc(-c2nnc(SCC(=O)c3ccc(Cl)cc3)o2)cc1`, the growth is 102% (inactive).
Same read-out and setting: then `NC(=NCCCOc1ccc(Cl)cc1)Nc1ccc(C(F)(F)F)cc1`, with 9.43% (active); and `CCCCC[C@H]1C/C=C2/C(=O)C=C[C@@H]2C/C=C\CCCC(=O)O1`, with -91% (active).
`CNC(=O)c1cc(Oc2ccc(NC(=O)Nc3ccc(Cl)c(OC(F)(F)F)c3)c(F)c2)ccn1`: the growth is 28.2% (inactive).
In the case of `COc1ccc2c(c1)C(=O)/C(=C/c1cccnc1)CC2`, the growth is 88.5% (inactive).
As for `COc1cccc(-c2nc(SCC(=O)Nc3ccc(C(=O)/C=C/c4ccc(OC)c(OC)c4)cc3)[nH]c(=O)c2C#N)c1`, the growth was 86.6% (inactive).

The record behind these values is PubChem BioAssay (NCI).
